Laboratory results: paper PMC4336329 (PLoS ONE, 2015)
In all, about 310,000 compounds went through this assay and about 14,000 (4.5%) showed an effect of 50% or more. The effect is printed as a negative number. This excerpt belongs to a sample that is enriched for strong results.

target: human ether-à-go-go-related gene (hERG) potassium channel (human, UniProt Q12809); assay: primary screen, population patch clamp on CHO cells stably expressing hERG; higher = less effect of the substance
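Further: peak tail current of the secondary pulse compared with the same well before compound.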

Sequence of human ether-à-go-go-related gene (hERG) potassium channel (Q12809 whole entry, looked up): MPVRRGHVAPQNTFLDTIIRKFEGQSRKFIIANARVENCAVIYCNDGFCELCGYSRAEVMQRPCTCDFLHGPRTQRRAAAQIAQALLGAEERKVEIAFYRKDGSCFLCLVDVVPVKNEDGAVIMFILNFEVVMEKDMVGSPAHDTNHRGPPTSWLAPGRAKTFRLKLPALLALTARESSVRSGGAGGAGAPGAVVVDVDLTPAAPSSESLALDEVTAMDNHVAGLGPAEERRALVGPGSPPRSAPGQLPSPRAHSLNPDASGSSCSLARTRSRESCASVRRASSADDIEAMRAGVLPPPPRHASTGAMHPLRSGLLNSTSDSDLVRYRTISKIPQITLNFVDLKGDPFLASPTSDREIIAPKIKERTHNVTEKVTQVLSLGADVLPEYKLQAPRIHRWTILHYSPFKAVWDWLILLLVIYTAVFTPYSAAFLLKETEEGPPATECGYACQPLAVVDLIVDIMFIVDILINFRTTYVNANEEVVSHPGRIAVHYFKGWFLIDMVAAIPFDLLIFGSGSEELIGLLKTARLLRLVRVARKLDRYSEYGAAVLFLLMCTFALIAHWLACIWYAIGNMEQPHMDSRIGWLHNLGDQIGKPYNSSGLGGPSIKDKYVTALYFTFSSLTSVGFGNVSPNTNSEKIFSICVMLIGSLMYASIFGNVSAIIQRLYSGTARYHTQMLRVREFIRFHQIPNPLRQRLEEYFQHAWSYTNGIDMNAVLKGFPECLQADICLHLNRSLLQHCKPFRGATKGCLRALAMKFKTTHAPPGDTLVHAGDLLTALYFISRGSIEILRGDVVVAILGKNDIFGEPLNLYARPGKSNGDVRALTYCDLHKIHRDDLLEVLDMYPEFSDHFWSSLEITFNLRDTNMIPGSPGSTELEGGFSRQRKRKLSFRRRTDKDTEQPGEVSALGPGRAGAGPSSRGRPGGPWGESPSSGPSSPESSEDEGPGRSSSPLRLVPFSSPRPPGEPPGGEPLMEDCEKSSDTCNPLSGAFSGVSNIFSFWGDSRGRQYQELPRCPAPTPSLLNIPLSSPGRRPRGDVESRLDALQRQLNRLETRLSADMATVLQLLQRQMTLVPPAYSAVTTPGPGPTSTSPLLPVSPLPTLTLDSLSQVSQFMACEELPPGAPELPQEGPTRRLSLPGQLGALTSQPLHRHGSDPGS

SMILES	hERG current change (%, negative = inhibition) at 10uM
CCn1nc(C(=O)N2CCN(Cc3nc4ccccc4s3)CC2)c2ccccc2c1=O	-68.9%
Cc1ccc(/C=C2\SC(=S)N(CCC(=O)NNC(=O)c3cccnc3)C2=O)cc1	1.06%
CC1CCCN(CC(=O)Nc2ccc(S(=O)(=O)N3CCCCCC3)cc2)C1 (centres unmarked)	-66.8%
COc1ccc(-c2cnnn2-c2ccc(NC(=O)/C=C/c3ccc(OC)c(OC)c3)cc2)cc1	-5.92%
NC(=O)c1nn(Cc2ccccc2)c(=O)c2ccccc12	4.12%
Cc1cnc(NC(=O)c2c(-c3ccccc3)noc2C)s1	-2.27%
COc1ccc(C(=O)N/C(=C\c2cn(C)c3ccccc23)C(=O)N2CCN(C)CC2)cc1OC	-3.26%
COc1cc(CN2CCC(n3nccc3NC(=O)C3CC3)CC2)cc(OC)c1	-66.3%
COc1ccc2ccccc2c1CNCc1ccccn1.Cl	-51.8%
COc1cc(C)c(Br)cc1S(=O)(=O)NCc1ccccc1	12.9%
COc1cccc(CN2CCN(Cc3cccn3-c3cccnc3)CC2CCO)c1 (centres unmarked)	-71.4%
COC(=O)c1sccc1-n1cccc1C(=O)C(=O)N1CCCC1	14.3%
COc1ccc(C(=O)NCC(=O)N/N=C/c2cccc(OC(=O)c3ccco3)c2)cc1OC	21.6%
CCOc1ccccc1C1CC(c2ccc(F)cc2)Nc2nc(N)nn21 (centres unmarked)	-48.1%
O=CN1CCCN(Cc2nc(Cc3ccccc3F)no2)CC1	16.1%
N/C(Cc1ccc([N+](=O)[O-])cc1)=N\OC(=O)c1ccc2ccccc2c1	2.02%
O=C(O)c1cc([N+](=O)[O-])ccc1NCc1ccccn1	12.7%
O=C(N/N=C/c1cccs1)c1cccc(NC(=O)c2ccc(Cl)cc2)c1	7.57%
CC1=CC(=O)C=C(C)C1=NOc1ccc([N+](=O)[O-])cc1	-3.45%
Cc1ccc(C)n1CCN1CCN(C(=O)CSc2nc3ccccc3nc2N2CCOCC2)CC1	-54.5%

SMILES	hERG current change (%, negative = inhibition) at 10uM
Cc1nc2ccccc2c(=O)n1CCN1CCOCC1	4.18%
COc1ccc(NC(=O)CN(c2ccc([N+](=O)[O-])cc2)S(=O)(=O)c2ccccc2)cc1	-10.3%
COc1ccc(/C=C2/SC(=O)N(CCNC(=O)C3CCCN3C(=O)c3cccs3)C2=O)cc1 (centres unmarked)	-22.8%
CC1=NN(C(=O)c2ccc(Cn3nc(C)c([N+](=O)[O-])c3C)o2)C(O)(C(F)(F)F)C1 (centres unmarked)	-52.8%
Cc1sc2nc(CN3CCCC3)nc(N3CCC(C(N)=O)CC3)c2c1C	-3.64%
CCOc1cc(-c2sc(Nc3ccc(CC)cc3)n[n+]2-c2ccccc2)ccc1OC.[Cl-]	-78.7%
CC1=CC(C)(C)NC(=S)N1c1cc(C)cc(C)c1	10.5%
Cc1ccc2oc(C(=O)N(C)CCC(O)c3ccccc3)c(C)c2c1 (centres unmarked)	11.5%
O=C1CC2OCC=C3CN4CCC56c7cc([N+](=O)[O-])ccc7N1C5C2C3CC46 (centres unmarked)	-22.4%
O=C(c1cc(COc2ccc(F)c(F)c2)on1)N1CCN(C2CCCCC2)C(=O)C1	-56.2%
O=C(OCC(=O)N1CCCCCC1)c1cnc(Cl)c(Cl)c1	-2.83%
C#CCNC(=O)C1=C[C@@H](c2cn(C(C)=O)c3ccccc23)C[C@@H](OCCCCO)O1	-40.1%
O=C(Nc1cc(Sc2ccccn2)cc([N+](=O)[O-])c1)c1ccc([N+](=O)[O-])cc1	-6.06%
COc1ccc(NC(=S)N2CCN(CCN=CC3=C(O)CC(c4ccccc4)CC3=O)CC2)cc1 (centres unmarked)	-45.7%
Cc1nn(-c2ccc(N3CCCCC3)nn2)c(C)c1CCC(=O)Nc1cccc(F)c1	-19%
O=C(COC(=O)CNC(=O)c1ccco1)Nc1ncc(Cl)cc1Cl	7.02%
Cc1cccc(Nc2nc(N)nc(CN3CCC(C)CC3)n2)c1C	-37.6%
O=C(CSc1nc(=O)n(CCCN2CCOCC2)c2c1CCCC2)Nc1ccc(Cl)cc1	-77.7%
Cc1ccc(C(=O)N/C(=C/c2ccc(-c3cccc([N+](=O)[O-])c3)o2)C(=O)NC(C)C)cc1	-30.8%
O=c1oc2cc(OCc3c(F)c(F)c(F)c(F)c3F)ccc2cc1-c1ccccn1	14%

SMILES	hERG current change (%, negative = inhibition) at 10uM
O=C(CN1CCN(S(=O)(=O)c2ccccc2)CC1)NC1CC1	15.3%
CCN(CC(=O)Nc1c(F)cccc1F)C(=O)CCOc1ccc(C)cc1	-2.71%
COCCn1cnnc1SCC(=O)Nc1sccc1C(N)=O	-2.66%
Cc1cc2nc(-c3cccnc3SCC(=O)NCc3ccco3)[nH]c2cc1C	-5.15%
Cc1noc(C)c1COc1ccc(C(=O)N2CCN(c3ccccn3)CC2)cc1	-31.8%
Brc1ccc(-c2csc(Nc3nc(-c4ccc(Br)cc4)cs3)n2)cc1	15%
N#Cc1ccccc1S(=O)(=O)N1CCN(CC(=O)NC(=O)NC2CCCCC2)CC1	-31.6%
O=C(Cn1cccc1C(=O)c1ccccc1)NCCN1CCCCCC1	-35.3%
O=c1cc(-c2ccccc2)[nH]c2ccccc12	-11.4%
Cc1cccc2cc(CN(Cc3ccccc3)C(=S)NCCCN(C)C)c(=O)[nH]c12	-38%
CCc1ccc(-c2nc(CN3CCCC(C(=O)NCCc4ccc(OC)c(OC)c4)C3)c(C)o2)cc1 (centres unmarked)	-50.5%
Cn1c(C(=O)NC2CCCCC2)cc2c(=O)n3ccccc3nc21	4.32%
CN1CCN(C(=O)c2ccc3c(c2)N(Cc2ccccc2F)C(=O)c2ccccc2S3=O)CC1 (centres unmarked)	5.05%
O=C(CSc1ccc2nnc(-c3ccccn3)n2n1)Nc1ccc2c(c1)OCO2	-33.7%
CCOc1ccc(Nc2ccnc3cc(Cl)ccc23)cc1	-7.97%
CC(NC(=O)C(=O)N1CCOCC1)C(c1cccs1)N1CCN(c2ccc(F)cc2)CC1 (centres unmarked)	-0.955%
O=C(NCC1CCN(Cc2cccc(Cl)c2)CC1)Nc1ccc(Cl)cc1	-76.2%
COc1ccccc1N1CCN(CCCCNC(=O)c2ccc3ccccc3c2)CC1.Cl	-79.6%
C=CCc1ccc(OCc2ccc(C(=O)OC)o2)c(OC)c1	-12.1%
